Reference: PMC7862700, “An all-to-all approach to the identification of sequence-specific readers for epigenetic DNA modifications on cytosine”

What was measured:
Assay in all cases: DAPPL (digital affinity profiling via proximity ligation, sequencing); 10 mM Tris-HCl pH 7.5, 50 mM NaCl, 1 mM DTT, 4% glycerol, room temperature, 30 min; GST-TFs on glutathione beads, 16-mer random dsDNA library, 0.1% formaldehyde crosslink after washing; high values mean tight binding
ELK1 = target: T1, ELK1 (Homo sapiens, UniProt P19419 1-428); details: protein: recombinant; tags: N-terminal GST; dsDNA, one strand shown
T1 sequence: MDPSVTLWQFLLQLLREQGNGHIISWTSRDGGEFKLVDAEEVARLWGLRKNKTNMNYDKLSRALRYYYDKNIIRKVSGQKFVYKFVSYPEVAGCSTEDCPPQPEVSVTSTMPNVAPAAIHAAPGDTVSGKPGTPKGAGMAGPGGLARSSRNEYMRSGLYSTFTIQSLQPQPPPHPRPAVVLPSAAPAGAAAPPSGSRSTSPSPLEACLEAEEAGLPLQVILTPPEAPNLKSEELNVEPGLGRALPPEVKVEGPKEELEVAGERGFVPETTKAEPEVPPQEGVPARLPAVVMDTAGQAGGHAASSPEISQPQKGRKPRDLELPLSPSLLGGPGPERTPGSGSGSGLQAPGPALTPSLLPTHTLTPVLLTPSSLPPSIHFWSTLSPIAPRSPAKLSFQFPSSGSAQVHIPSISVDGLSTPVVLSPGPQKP
Outline: (§1)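 Yeast served to express human transcription factors as GST fusions, which were then captured on glutathione beads and labelled with DNA barcodes. Pooled with a tag-only sample, they were incubated with 200 nmole of a 16-mer random double-stranded DNA library for 30 min at room temperature in Tris/NaCl/DTT/glycerol buffer, washed, crosslinked with 0.1% formaldehyde, ligated by proximity, amplified by PCR and sequenced. Dividing each hexamer's read frequency for a factor by its frequency for the tag-only sample gives the binding signal.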

EHF = target: T2, EHF (Homo sapiens, UniProt Q9NZC4 1-300); details: protein: recombinant; tags: N-terminal GST; dsDNA, one strand shown
T2 sequence: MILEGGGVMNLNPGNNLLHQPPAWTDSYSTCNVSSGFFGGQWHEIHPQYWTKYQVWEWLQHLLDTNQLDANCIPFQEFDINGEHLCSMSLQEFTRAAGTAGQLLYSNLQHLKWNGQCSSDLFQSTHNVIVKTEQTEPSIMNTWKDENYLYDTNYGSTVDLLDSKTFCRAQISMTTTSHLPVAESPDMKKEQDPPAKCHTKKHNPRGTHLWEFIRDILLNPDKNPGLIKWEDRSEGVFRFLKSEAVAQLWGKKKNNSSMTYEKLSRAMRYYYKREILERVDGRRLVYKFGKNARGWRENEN
Outline: as §1

SPI1 = SPI1 (Homo sapiens, UniProt P17947 1-270); details: protein: recombinant; tags: N-terminal GST; dsDNA, one strand shown
Outline: as §1

ELK3 = target: T3, ELK3 (Homo sapiens, UniProt P41970 1-407); details: protein: recombinant; tags: N-terminal GST; dsDNA, one strand shown
T3 sequence: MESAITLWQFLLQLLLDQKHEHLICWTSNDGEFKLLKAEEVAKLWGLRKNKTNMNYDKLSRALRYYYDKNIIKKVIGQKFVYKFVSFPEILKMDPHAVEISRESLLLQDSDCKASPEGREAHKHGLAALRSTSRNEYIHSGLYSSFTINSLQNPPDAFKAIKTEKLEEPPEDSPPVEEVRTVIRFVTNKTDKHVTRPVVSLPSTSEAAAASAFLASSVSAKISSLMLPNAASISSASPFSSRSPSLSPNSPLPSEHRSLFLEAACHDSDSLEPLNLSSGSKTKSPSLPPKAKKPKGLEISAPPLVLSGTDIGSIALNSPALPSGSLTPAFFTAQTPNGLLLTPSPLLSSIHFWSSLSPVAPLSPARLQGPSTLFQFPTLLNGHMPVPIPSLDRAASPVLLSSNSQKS
Outline: as §1

HSF1 = HSF1 (Homo sapiens, UniProt Q00613 1-529); details: protein: recombinant; tags: N-terminal GST; chain copies: 3; dsDNA, one strand shown
Outline: as §1

ELF4 = ELF4 (Homo sapiens, UniProt Q99607 1-663); details: protein: recombinant; tags: N-terminal GST; dsDNA, one strand shown
Outline: as §1

ELK4 = target: T4, ELK4 (Homo sapiens, UniProt P28324-2 1-405); details: protein: recombinant; tags: N-terminal GST; dsDNA, one strand shown
T4 sequence: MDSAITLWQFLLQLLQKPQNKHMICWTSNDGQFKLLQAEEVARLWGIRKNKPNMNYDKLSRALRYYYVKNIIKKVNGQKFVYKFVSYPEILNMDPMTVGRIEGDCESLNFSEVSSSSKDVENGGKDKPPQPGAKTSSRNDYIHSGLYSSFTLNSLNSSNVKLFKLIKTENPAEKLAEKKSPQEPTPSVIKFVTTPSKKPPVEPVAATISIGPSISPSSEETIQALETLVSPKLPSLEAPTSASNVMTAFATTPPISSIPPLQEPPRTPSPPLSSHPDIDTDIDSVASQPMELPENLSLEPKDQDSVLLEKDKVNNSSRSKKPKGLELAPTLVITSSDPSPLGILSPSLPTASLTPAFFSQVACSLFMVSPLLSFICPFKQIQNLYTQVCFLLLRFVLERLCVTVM
Outline: as §1

CRX = CRX (Homo sapiens, UniProt O43186 1-299); details: protein: recombinant; tags: N-terminal GST; dsDNA, one strand shown
Outline: as §1

ETV3L = target: T5, ETV3L (Homo sapiens, UniProt Q6ZN32 1-361); details: protein: recombinant; tags: N-terminal GST; dsDNA, one strand shown
T5 sequence: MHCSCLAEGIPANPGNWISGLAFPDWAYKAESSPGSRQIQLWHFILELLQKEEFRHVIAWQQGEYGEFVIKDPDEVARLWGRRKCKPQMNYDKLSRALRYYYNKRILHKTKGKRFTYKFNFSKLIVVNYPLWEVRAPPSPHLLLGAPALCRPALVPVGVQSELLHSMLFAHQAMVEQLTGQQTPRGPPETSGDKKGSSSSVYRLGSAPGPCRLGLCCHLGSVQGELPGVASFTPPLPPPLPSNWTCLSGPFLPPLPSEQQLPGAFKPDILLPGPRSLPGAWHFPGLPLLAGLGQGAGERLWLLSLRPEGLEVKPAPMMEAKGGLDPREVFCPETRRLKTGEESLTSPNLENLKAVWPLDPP
Outline: as §1

ETS2 = target: T6, ETS2 (Homo sapiens, UniProt P15036 1-469); details: protein: recombinant; tags: N-terminal GST; dsDNA, one strand shown
T6 sequence: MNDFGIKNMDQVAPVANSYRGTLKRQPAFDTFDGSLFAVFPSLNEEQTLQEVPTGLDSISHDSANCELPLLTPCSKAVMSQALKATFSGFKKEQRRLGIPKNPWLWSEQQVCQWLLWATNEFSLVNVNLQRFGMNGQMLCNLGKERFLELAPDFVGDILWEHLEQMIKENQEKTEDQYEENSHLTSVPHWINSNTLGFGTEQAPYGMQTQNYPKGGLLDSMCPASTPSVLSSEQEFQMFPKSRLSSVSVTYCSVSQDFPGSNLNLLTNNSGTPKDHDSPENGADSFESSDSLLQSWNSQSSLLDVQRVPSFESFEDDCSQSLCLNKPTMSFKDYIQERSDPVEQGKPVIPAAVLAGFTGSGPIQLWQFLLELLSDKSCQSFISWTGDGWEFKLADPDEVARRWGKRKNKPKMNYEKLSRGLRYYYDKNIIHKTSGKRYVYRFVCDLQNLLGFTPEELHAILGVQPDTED
Outline: as §1

SPDEF = target: T7, SPDEF (Homo sapiens, UniProt O95238 1-335); details: protein: recombinant; tags: N-terminal GST; dsDNA, one strand shown
T7 sequence: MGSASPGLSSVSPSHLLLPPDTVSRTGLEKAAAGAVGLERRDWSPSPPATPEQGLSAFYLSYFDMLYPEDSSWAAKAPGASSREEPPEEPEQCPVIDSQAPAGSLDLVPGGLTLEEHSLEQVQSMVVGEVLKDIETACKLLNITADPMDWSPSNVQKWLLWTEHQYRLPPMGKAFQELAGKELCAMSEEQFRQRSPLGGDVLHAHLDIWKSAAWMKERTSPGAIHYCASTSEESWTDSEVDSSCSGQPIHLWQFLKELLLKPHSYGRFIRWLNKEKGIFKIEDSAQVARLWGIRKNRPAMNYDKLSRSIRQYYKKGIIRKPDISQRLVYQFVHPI
Outline: as §1

ETV6 = ETV6 (Homo sapiens, UniProt P41212 1-452); details: protein: recombinant; tags: N-terminal GST; dsDNA, one strand shown
Outline: as §1

SPIB = SPIB (Homo sapiens, UniProt Q01892 1-262); details: protein: recombinant; tags: N-terminal GST; dsDNA, one strand shown
Outline: as §1

ETV2 = target: T8, ETV2 (Homo sapiens, UniProt O00321 1-342); details: protein: recombinant; tags: N-terminal GST; dsDNA, one strand shown
T8 sequence: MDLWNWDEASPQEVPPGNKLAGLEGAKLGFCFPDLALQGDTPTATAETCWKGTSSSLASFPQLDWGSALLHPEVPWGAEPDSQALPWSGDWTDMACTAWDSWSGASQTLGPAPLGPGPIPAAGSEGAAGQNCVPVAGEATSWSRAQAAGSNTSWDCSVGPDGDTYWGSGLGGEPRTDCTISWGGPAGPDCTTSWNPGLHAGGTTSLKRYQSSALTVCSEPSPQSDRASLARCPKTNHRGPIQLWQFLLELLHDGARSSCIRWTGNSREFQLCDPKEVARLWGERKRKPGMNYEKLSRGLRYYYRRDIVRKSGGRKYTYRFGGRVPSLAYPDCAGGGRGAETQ
Outline: as §1

Sequence of CRX (O43186 whole entry): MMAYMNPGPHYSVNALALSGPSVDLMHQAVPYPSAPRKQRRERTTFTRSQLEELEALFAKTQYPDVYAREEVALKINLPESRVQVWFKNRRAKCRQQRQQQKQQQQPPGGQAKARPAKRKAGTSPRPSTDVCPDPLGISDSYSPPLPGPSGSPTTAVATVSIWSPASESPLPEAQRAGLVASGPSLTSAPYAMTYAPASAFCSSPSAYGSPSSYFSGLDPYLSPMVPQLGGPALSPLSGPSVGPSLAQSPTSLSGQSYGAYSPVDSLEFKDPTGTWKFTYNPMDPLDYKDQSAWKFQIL
Sequence of ETV6 (P41212 whole entry): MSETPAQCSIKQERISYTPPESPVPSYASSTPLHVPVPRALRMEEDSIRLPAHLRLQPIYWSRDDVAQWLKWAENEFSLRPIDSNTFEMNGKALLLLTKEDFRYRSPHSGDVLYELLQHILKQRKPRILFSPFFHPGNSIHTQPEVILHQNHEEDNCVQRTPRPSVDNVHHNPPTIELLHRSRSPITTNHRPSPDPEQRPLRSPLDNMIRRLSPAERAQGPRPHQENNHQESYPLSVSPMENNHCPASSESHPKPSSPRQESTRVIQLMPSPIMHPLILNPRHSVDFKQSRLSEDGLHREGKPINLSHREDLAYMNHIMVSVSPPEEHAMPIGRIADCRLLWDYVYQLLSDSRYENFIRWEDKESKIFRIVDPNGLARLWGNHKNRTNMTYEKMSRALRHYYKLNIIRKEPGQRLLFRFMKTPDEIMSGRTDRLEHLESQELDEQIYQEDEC
Sequence of HSF1 (Q00613 whole entry): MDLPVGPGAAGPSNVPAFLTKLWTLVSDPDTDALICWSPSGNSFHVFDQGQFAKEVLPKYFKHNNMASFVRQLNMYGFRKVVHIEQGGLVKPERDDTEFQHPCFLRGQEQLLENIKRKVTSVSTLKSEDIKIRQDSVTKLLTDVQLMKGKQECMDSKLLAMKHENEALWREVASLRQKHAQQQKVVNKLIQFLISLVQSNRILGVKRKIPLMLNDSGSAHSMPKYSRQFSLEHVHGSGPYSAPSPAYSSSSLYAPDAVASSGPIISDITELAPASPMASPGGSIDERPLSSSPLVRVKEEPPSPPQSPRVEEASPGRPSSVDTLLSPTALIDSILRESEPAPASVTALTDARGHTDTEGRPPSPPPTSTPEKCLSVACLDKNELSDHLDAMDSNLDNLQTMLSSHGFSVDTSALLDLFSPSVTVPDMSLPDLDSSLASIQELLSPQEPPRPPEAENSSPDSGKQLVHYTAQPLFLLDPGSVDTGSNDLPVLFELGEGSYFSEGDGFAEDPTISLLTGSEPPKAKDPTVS
Sequence of ELF4 (Q99607 whole entry): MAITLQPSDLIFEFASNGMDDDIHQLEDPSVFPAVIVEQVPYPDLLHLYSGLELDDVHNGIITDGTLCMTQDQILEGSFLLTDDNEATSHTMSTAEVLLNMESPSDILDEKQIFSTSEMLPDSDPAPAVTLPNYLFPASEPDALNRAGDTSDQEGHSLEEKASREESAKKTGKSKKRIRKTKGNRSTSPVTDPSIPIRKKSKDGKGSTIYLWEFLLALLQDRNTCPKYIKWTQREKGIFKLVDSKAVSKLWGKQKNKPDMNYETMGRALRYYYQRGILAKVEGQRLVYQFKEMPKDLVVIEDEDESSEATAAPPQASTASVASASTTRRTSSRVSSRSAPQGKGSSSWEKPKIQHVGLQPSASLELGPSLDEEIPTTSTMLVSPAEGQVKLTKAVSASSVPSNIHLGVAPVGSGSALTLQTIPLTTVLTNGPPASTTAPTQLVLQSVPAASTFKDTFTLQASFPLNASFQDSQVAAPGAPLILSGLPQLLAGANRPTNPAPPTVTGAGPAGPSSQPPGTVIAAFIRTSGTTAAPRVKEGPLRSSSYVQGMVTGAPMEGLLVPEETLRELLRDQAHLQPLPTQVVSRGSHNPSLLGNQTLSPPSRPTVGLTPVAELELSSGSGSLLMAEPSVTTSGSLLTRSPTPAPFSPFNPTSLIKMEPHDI
Sequence of SPIB (Q01892 whole entry): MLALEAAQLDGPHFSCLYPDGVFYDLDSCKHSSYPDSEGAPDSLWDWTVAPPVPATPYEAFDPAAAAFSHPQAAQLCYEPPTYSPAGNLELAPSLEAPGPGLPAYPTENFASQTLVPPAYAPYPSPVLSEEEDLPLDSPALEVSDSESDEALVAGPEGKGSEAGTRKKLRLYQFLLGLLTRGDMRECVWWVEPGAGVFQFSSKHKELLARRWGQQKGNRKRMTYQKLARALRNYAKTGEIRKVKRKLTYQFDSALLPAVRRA

| Sequence | binding signal (ELK1) | binding signal (EHF) | binding signal (SPI1) | binding signal (ELK3) | binding signal (HSF1) | binding signal (ELF4) | binding signal (ELK4) | binding signal (CRX) | binding signal (ETV3L) | binding signal (ETS2) | binding signal (SPDEF) | binding signal (ETV6) | binding signal (SPIB) | binding signal (ETV2) |
| --- | --- | --- | --- | --- | --- | --- | --- | --- | --- | --- | --- | --- | --- | --- |
| AGATTA | 1.02 fold enrichment (6-mer frequency, TF over GST control) | 1.03 fold enrichment (6-mer frequency, TF over GST control) | 1.01 fold enrichment (6-mer frequency, TF over GST control) | 1.03 fold enrichment (6-mer frequency, TF over GST control) | 2.62 fold enrichment (6-mer frequency, TF over GST control) | 1.05 fold enrichment (6-mer frequency, TF over GST control) | 1.05 fold enrichment (6-mer frequency, TF over GST control) | 4.03 fold enrichment (6-mer frequency, TF over GST control) | 1.02 fold enrichment (6-mer frequency, TF over GST control) | 1 fold enrichment (6-mer frequency, TF over GST control) | 1.05 fold enrichment (6-mer frequency, TF over GST control) | 1.04 fold enrichment (6-mer frequency, TF over GST control) |  |  |
| GATAAA |  |  |  |  | 1.21 fold enrichment (6-mer frequency, TF over GST control) | 1.01 fold enrichment (6-mer frequency, TF over GST control) | 1.02 fold enrichment (6-mer frequency, TF over GST control) | 1.55 fold enrichment (6-mer frequency, TF over GST control) |  |  |  | 1 fold enrichment (6-mer frequency, TF over GST control) | 1.04 fold enrichment (6-mer frequency, TF over GST control) | 1.12 fold enrichment (6-mer frequency, TF over GST control) |
